Test results taken from PubChem BioAssay (Tox21).
Records with an inconclusive call do not appear. Calls of active or inactive are those of the source. Unless noted, calls come from the whole dose curve; as a rule, active = well fitted curve in the direction sought with a large enough effect in the repeat runs; inconclusive = weak or mixed curves; inactive = no such curve, though single readings can be large; an effect the other way counts as inactive or inconclusive.

Key:
[1] = qHTS assay for small molecule agonists of the p53 signaling pathway (AID 651631; calls by dose curve; note: nearly all actives have a fitted effect of over 15% in size)
Procedure, shortened: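 Beta-lactamase reporter activity under p53 response elements was quantified in HCT-116 cells by FRET fluorescence, following 16 h incubation with test compounds at 37 °C and 2 h substrate development at room temperature.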

[2] = qHTS assay for small molecules that induce genotoxicity in human embryonic kidney cells expressing luciferase-tagged ATAD5 (AID 651632); note: nearly all actives have a fitted effect of over 15% in size
Procedure, shortened: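 Increased luciferase signal from ATAD5-tagged reporter cells indicates DNA-damage-driven ATAD5 induction. HEK293T cells are treated for 16 hr at 37C before detection with Amplite.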

[3] = qHTS assay for small molecule agonists of the p53 signaling pathway - cell viability (AID 651633; calls by dose curve;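 note: p53RE-bla HCT reporter cells with a stable beta-lactamase p53 reporter; series mostly up to about 83 µM; nearly all actives have a fitted effect of over 30% in size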)
Procedure, shortened: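 p53RE-bla cells were treated with compound for 16 hours at 37 C. Cytotoxicity was then measured as CellTiter-Glo luminescence after 30 min at room temperature.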

[4] = qHTS assay for small molecules that induce genotoxicity in human embryonic kidney cells expressing luciferase-tagged ATAD5 - cell viability (AID 651634; calls by dose curve; note: nearly all actives have a fitted effect of over 25% in size)
Procedure, shortened: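 Cytotoxicity counterscreen in HEK293T cells bearing an ATAD5-luciferase reporter: live-cell protease activity measured by CellTiter-Fluor fluorescence after 15.5 hr compound exposure.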

[5] = qHTS assay for small molecule disruptors of the mitochondrial membrane potential - cell viability (AID 720634; calls by dose curve;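 note: human HepG2 liver cancer cells; series mostly up to about 83 µM; nearly all actives have a fitted effect of over 20% in size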)
Procedure, shortened: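 After overnight attachment at 37 C, HepG2 cells received compound or DMSO vehicle for 1 hr. Viability is then taken from ATP-driven luminescence following a 30 min room-temperature CellTiter-Glo step.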

[6] = qHTS assay to test for compound auto fluorescence at 590 nm (red) in HepG2 cells (AID 720674)
Procedure, shortened: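 Fluorescence at 590 nm emission following 540 nm excitation was recorded from HepG2 wells one hour after compound transfer, with DMSO-only wells as vehicle and Rose Bengal sodium equivalency as the scale.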

[7] = qHTS assay to test for compound auto fluorescence at 535 nm (green) in HepG2 cells (AID 720675)
[8] = qHTS assay to test for compound auto fluorescence at 460 nm (blue) in HEK293 cells (AID 720678)
Procedure, shortened: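 Cells were seeded and left to adhere for 4-5 hr at 37C. Compounds were then pin-transferred. After an overnight incubation at 37C under 5% CO2, intrinsic fluorescence at 405/460 nm was measured and referenced to triamterene.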

[9] = qHTS assay to test for compound auto fluorescence at 590 nm (red) in HEK293 cells (AID 720679)
Procedure, shortened: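 Each well held 2,000 HEK293 cells in medium containing 10% dialyzed FBS. Following 4-5 hr attachment at 37C, 23 nL test compound or DMSO was added; plates sat overnight, and red fluorescence (540/590nm) was recorded.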

[10] = qHTS assay to test for compound auto fluorescence at 535 nm (green) in HEK293 cells (AID 720680)
[11] = qHTS assay to test for compound auto fluorescence at 460 nm (blue) in HEK293 cell free culture (AID 720681)
Procedure, shortened: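 Compounds were added to cell-free DMEM with 10% FBS and fluorescence read directly. The blue channel used 405 nm excitation and 460 nm emission, with triamterene as the reference fluorophore.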

[12] = qHTS assay to test for compound auto fluorescence at 535 nm (green) in HEK293 cell free culture (AID 720682)
Procedure, shortened: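 Each library compound, or DMSO control, is added by pintool to medium alone, comprising DMEM and 10% FBS. Emission at 535 nm following 485 nm excitation is quantified against fluorescein.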

[13] = qHTS assay to test for compound auto fluorescence at 590 nm (red) in HEK293 cell free culture (AID 720683)
Procedure, shortened: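 Cell-free wells of DMEM with 10% FBS received compound, and intrinsic fluorescence was read at excitation/emission 540/590 nm. Values expressed as equivalence to Rose Bengal sodium.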

[14] = qHTS assay to test for compound auto fluorescence at 590 nm (red) in HepG2 cell free culture (AID 720684)
Procedure, shortened: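 Compounds are added to culture medium (MEM, 10% FBS) lacking cells, then fluorescence is read at excitation 540 nm, emission 590 nm, with Rose Bengal sodium as the equivalency standard.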

[15] = qHTS assay to test for compound auto fluorescence at 460 nm (blue) in HepG2 cell free culture (AID 720685)
Procedure, shortened: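 Compound (23 nL) or DMSO pinned into cell-free MEM with 10% FBS; blue fluorescence read at 405/460 nm excitation/emission, expressed as auto-fluorescence equivalency to triamterene.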

[16] = qHTS assay to test for compound auto fluorescence at 535 nm (green) in HepG2 cell free culture (AID 720686)
[17] = qHTS assay to test for compound auto fluorescence at 460 nm (blue) in HepG2 cells (AID 720687)
Procedure, shortened: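 HepG2 cells in MEM with 10% FBS, attached overnight at 37 C, were exposed to compound or DMSO for 1 hr at 37 C, 5% CO2. Blue fluorescence was read at 405/460 nm, with triamterene as reference fluorophore.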

[18] = qHTS assay for small molecule disruptors of the mitochondrial membrane potential (AID 720635)
Procedure, shortened: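 HepG2 cells exposed to compound 1 hr at 37C, then Mito-MPS dye 30 min. Ratio read of aggregate (540/590 nm) versus monomer (490/535 nm) fluorescence.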

[19] = target: Glucocorticoid receptor (Homo sapiens) (UniProt P04150); test: qHTS assay to identify small molecule agonists of the glucocorticoid receptor (GR) signaling pathway (AID 720691; active = well fitted activation curve with a large enough effect in the signal ratio in the repeat runs, not every such curve was filed as active; the % refers to the signal ratio)
Glucocorticoid receptor (Homo sapiens), sequence (P04150 whole entry, looked up): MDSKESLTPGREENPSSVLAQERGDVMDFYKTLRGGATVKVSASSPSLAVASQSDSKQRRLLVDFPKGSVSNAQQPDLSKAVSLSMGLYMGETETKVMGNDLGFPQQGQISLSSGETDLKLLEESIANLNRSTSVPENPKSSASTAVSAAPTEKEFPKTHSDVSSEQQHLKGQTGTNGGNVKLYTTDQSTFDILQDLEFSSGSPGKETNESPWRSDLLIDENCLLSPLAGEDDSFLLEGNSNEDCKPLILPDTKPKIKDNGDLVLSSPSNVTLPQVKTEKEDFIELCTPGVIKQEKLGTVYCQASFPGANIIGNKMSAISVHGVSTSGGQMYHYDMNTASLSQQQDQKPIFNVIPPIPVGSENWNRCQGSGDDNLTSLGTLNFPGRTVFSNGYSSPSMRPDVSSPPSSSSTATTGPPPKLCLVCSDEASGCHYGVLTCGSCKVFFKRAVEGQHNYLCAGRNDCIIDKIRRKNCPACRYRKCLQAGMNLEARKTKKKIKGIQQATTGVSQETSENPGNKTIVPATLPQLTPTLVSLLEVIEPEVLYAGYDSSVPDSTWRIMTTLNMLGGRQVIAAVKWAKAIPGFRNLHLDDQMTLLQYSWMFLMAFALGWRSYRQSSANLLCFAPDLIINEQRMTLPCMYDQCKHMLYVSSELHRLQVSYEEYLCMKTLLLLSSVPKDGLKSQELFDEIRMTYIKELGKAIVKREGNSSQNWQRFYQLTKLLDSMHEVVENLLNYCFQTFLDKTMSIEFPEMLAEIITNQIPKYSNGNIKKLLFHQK
Procedure, shortened: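 Agonist mode in a HeLa line carrying a GRE-controlled beta-lactamase reporter. Compounds act for 18 h at 37 C before a 2 h room-temperature FRET substrate step and fluorescence reading.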

[20] = target: Glucocorticoid receptor (Homo sapiens) (UniProt P04150); test: qHTS assay to identify small molecule antagonists of the glucocorticoid receptor (GR) signaling pathway (AID 720692; active = well fitted inhibition curve with a large enough effect in the signal ratio in the repeat runs, not every such curve was filed as active; the % refers to the signal ratio)
Procedure, shortened: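 Cells plated, rested 4 h at 37 C/5% CO2; compounds in DMSO pin-transferred; dexamethasone added to 5 nM final; 18 h at 37 C; B/G FRET substrate added, 2 h room temperature; fluorescence measured.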
% is set by controls: 0 for no effect and ±100 for the full control effect.

NC(CO)C(=O)NNCc1ccc(O)c(O)c1O (centres undefined)
inactive: outcome [1] | Potency [2] | outcome [3] | Potency [4] | outcome [5] | outcome [6] | outcome [7] | outcome [8] | outcome [9] | outcome [10] | outcome [11] | outcome [12] | outcome [13] | outcome [14] | outcome [15] | outcome [16] | outcome [17]

N#Cc1ccc(C(=O)O)cc1
inactive: outcome [1] | Potency [2] | outcome [3] | Potency [4] | outcome [5] | Potency [18] | outcome [6] | outcome [8] | outcome [9] | outcome [10] | outcome [11] | outcome [12] | outcome [13] | outcome [14] | outcome [15] | outcome [16] | outcome [17]

ClCCCl
inactive: outcome [1] | Potency [2] | outcome [3] | Potency [4] | outcome [5] | Potency [18] | outcome [6] | outcome [8] | outcome [9] | outcome [10] | outcome [11] | outcome [12] | outcome [13] | outcome [14] | outcome [15] | outcome [16] | outcome [17] | Potency [19] | outcome [20]

O=S(O)(O)=S
inactive: activation [1] -6.63% [at 8.3 µM] | activation [2] 2.28% [at 8.08 µM] | activity change, negative = cytotoxicity [3] 18.5% [at 8.08 µM] | activity, negative = cytotoxicity [4] -2.41% [at 8.08 µM] | activity change, negative = cytotoxicity [5] 11.6% [at 8.08 µM] | fluorescence, relative to Rose Bengal [6] -0.423% [at 3.72 µM] | fluorescence, % of fluorescein control [7] 0.0128% [at 3.72 µM] | fluorescence, % of triamterene [8] -0.0172% [at 3.72 µM] | fluorescence, % of fluorescent control [9] 0.178% [at 3.72 µM] | fluorescence, % of fluorescein [10] -0.0177% [at 3.72 µM] | fluorescence, % of fluorescent control [11] -0.0004% [at 3.72 µM] | activity change [12] -0.0159% [at 3.72 µM] | fluorescence, % of fluorescent control [13] -0.356% [at 3.72 µM] | fluorescence, % of Rose Bengal [14] -0.0109% [at 3.72 µM] | fluorescence, % of fluorescent control [15] -0.093% [at 3.72 µM] | fluorescence, % of fluorescein control [16] 0.0353% [at 3.72 µM]

OCCCCC(O)CO (centres undefined)
inactive: outcome [1] | Potency [2] | outcome [3] | Potency [4] | outcome [5] | Potency [18] | outcome [6] | outcome [7] | outcome [8] | outcome [9] | outcome [10] | outcome [11] | outcome [12] | outcome [14] | outcome [15] | outcome [16] | outcome [17] | Potency [19] | outcome [20]

CC(C)=O
inactive: outcome [1] | Potency [2] | outcome [3] | Potency [4] | outcome [5] | Potency [18] | outcome [6] | outcome [8] | outcome [9] | outcome [10] | outcome [11] | outcome [12] | outcome [14] | outcome [15] | outcome [17]

COc1ccc(C2CNC(=O)C2)cc1OC1CCCC1 (centres undefined)
inactive: outcome [1] | Potency [2] | outcome [3] | Potency [4] | outcome [5] | Potency [18] | fluorescence, relative to Rose Bengal [6] -0.195% [at 18.6 µM] | fluorescence, % of fluorescein control [7] 0.104% [at 18.6 µM] | fluorescence, % of triamterene [8] 0.004% [at 18.6 µM] | fluorescence, % of fluorescent control [9] -0.255% [at 18.6 µM] | fluorescence, % of fluorescein [10] 0.0387% [at 18.6 µM] | fluorescence, % of fluorescent control [11] -0.0755% [at 18.6 µM] | fluorescence, % of fluorescent control [13] -0.222% [at 18.6 µM] | fluorescence, % of Rose Bengal [14] 0.472% [at 18.6 µM] | fluorescence, % of fluorescent control [15] -0.0095% [at 18.6 µM] | fluorescence, % of fluorescein control [16] -0.0056% [at 18.6 µM] | fluorescence, % of fluorescent control [17] -0.0914% [at 18.6 µM] | Potency [19]

CC(COC(C)(C)C)OCCCO (centres undefined)
inactive: outcome [1] | Potency [2] | outcome [3] | Potency [4] | outcome [5] | Potency [18] | outcome [6] | outcome [8] | outcome [9] | outcome [10] | outcome [11] | outcome [13] | outcome [14] | outcome [15] | outcome [16] | outcome [17]

Cc1ccccc1OCC(O)CO (centres undefined)
inactive: outcome [1] | Potency [2] | outcome [3] | Potency [4] | outcome [5] | Potency [18] | outcome [6] | outcome [8] | outcome [9] | outcome [10] | outcome [11] | outcome [12] | outcome [13] | outcome [14] | outcome [15] | outcome [17] | Potency [19] | outcome [20]

COc1ccc(S(=O)(=O)N2c3ccc(Cl)cc3[C@@](O)(c3ccccc3Cl)[C@H]2C(=O)N2CCC[C@@H]2C(N)=O)cc1OC
inactive: outcome [1] | Potency [2] | outcome [3] | Potency [4] | outcome [5] | Potency [18] | outcome [6] | outcome [7] | outcome [8] | outcome [9] | outcome [10] | outcome [11] | outcome [13] | outcome [14] | outcome [15] | outcome [16] | outcome [17] | Potency [19]

Cc1cc2cc3c(C)cc(=O)oc3c(C)c2o1
inactive: outcome [1] | Potency [2] | outcome [3] | Potency [4] | outcome [5] | fluorescence, relative to Rose Bengal [6] 0.738% [at 18.6 µM] | fluorescence, % of fluorescein control [7] -0.0056% [at 18.6 µM] | fluorescence, % of triamterene [8] 1.9% [at 18.6 µM] | fluorescence, % of fluorescent control [9] 0.0391% [at 18.6 µM] | fluorescence, % of fluorescein [10] 0.0223% [at 18.6 µM] | fluorescence, % of fluorescent control [11] 1.37% [at 18.6 µM] | activity change [12] -0.0015% [at 18.6 µM] | fluorescence, % of fluorescent control [13] 0.147% [at 18.6 µM] | fluorescence, % of Rose Bengal [14] -0.0947% [at 18.6 µM] | fluorescence, % of fluorescent control [15] 1.64% [at 18.6 µM] | fluorescence, % of fluorescein control [16] -0.0028% [at 18.6 µM] | fluorescence, % of fluorescent control [17] 1.96% [at 18.6 µM]

O=C(NCCc1c[nH]c2ccccc12)c1cccnc1
inactive: outcome [1] | Potency [2] | outcome [3] | Potency [4] | outcome [5] | outcome [6] | outcome [7] | outcome [8] | outcome [9] | outcome [10] | outcome [11] | outcome [12] | outcome [13] | outcome [14] | outcome [15] | outcome [16] | outcome [17]

CCCCCCCCOS(=O)(=O)O
inactive: outcome [1] | Potency [2] | outcome [3] | Potency [4] | outcome [5] | Potency [18] | outcome [6] | outcome [8] | outcome [9] | outcome [10] | outcome [11] | outcome [12] | outcome [13] | outcome [14] | outcome [15] | outcome [16] | Potency [19] | outcome [20]

O=C(CCNNC(=O)c1ccncc1)NCc1ccccc1
inactive: outcome [1] | Potency [2] | outcome [3] | Potency [4] | outcome [5] | Potency [18] | outcome [6] | outcome [7] | outcome [8] | outcome [9] | outcome [10] | outcome [11] | outcome [13] | outcome [14] | outcome [15] | outcome [16] | outcome [17] | Potency [19] | outcome [20]
